Laboratory results from PubChem BioAssay AID1159606 (Sanford-Burnham Center for Chemical Genomics, 2016).
In all, about 360,000 compounds went through this assay and about 7,300 (2%) were called active. No stated cut-off is given here; in the data, active means inhibition above about 50%; inactive means the rest. Only a selection was taken, and actives are over-represented in it overall.

assay: blockers of TWEAK-induced Fn14 reporter activity – luciferase reporter cells, uHTS, primary screen (AID 1159606); details: TWEAK-stimulated Fn14 reporter cells, luciferase luminescence, 8 h; at 10 µM; active compounds read high

SMILES	inhibition
O=C(Nc1ccncc1)c1c(F)cccc1F	66.7% (active)
CCc1nc2ccc(C(=O)Nc3cc(-c4ccccc4)ccc3OC)cn2c1N(CC)CC(=O)N(C)C	9.07% (inactive)
COc1ccc(/C=C2/SC(=O)N(CCCCCC(=O)Nc3ccccc3C(=O)O)C2=S)cc1	40.8% (inactive)
O=C(OCc1ccccc1F)c1ccc2c(c1)OCCO2	-12.5% (inactive)
CC(=O)c1c(C)[nH]c(C(=O)COC(=O)c2cccc(S(=O)(=O)N(C)c3ccccc3)c2)c1C	101% (active)
c1ccc(CNc2ncnc3[nH]ncc23)cc1	2.58% (inactive)
O=C1NC[C@H](CCCCN2CCN(CCc3ccccc3)C(=O)C2=O)N(CC2CCCCC2)C1=O	-2.45% (inactive)
CC(C)C[C@H]1CNC(=O)C(=O)N1C[C@H]1CCCN1C[C@H](Cc1ccc(O)cc1)N1C[C@H](CC(C)C)N(CC2CCCCCC2)C(=O)C1=O	1.64% (inactive)
CC(=O)N1C(C)c2ccccc2C(C)(C)CC12CCCCC2 (stereo not given)	-11.4% (inactive)
CC(=O)NCC(=O)N(C)C(C(=O)Nc1ccc2c(c1)OCCO2)c1ccccc1 (stereo not given)	7.79% (inactive)
N#CCSc1nc2c(c(=O)n1Cc1ccccc1)C1(CCCC1)Cc1ccccc1-2	13.4% (inactive)
Cc1nc(N)nc(Cl)c1CCC1OCCO1	-6.2% (inactive)
Cc1ccc(S(=O)(=O)N(C)c2ccc(OCC(=O)OCC(=O)N(CC#N)c3ccccc3)cc2)cc1	-12% (inactive)
CCC(C)N(C(=O)CSc1nnnn1-c1ccccc1OC)C1CCS(=O)(=O)C1 (stereo not given)	14.9% (inactive)
COc1nc(N(C)C)nc(N2CC(=O)N(CCNS(=O)(=O)c3ccc(C)cc3)C2=N)n1	-3.28% (inactive)
O=c1oc2ccccc2cc1-c1cn(-c2ccccc2)c(=S)[nH]1	107% (active)
CC(C)C[C@@H](COCc1ccc(Cl)cc1)N1CCN(C(=O)c2ccc(Cl)cc2Cl)CCC1=O	-5.63% (inactive)
Cc1ccc(OCCCC(=O)Nc2ccc(N3CCOCC3)cc2)cc1	4.69% (inactive)
O=C(Oc1ccc(-c2nc(-c3ccccn3)no2)cc1)c1ccccc1	92.9% (active)
O=C(CNC(=O)C(c1ccccc1)c1ccccc1)N/N=C\c1ccc2c(c1)OCO2	-46.1% (inactive)
CS(=O)(=O)/C(C#N)=C/c1cccn1S(=O)(=O)c1ccc([N+](=O)[O-])cc1	-15.1% (inactive)
CC(C)C(=O)N1CCC2(CC1)Oc1ccc(F)cc1C(=O)C21CC(c2ccccc2)=NO1 (stereo not given)	-32.9% (inactive)
CC(C)OC(=O)c1ccc(NCc2cc(O)ccc2O)cc1Cl	102% (active)
COc1ccc(-n2c(-c3ccc(Cl)cc3)n[nH]c2=S)c(OC)c1	0.97% (inactive)
CCc1ccc2oc(-c3ccc(N)cc3)nc2c1	60.2% (active)
